A selection: hits, their analogues and other compounds. The true share with any hit is near 3.6%.
PLK1 PBD block = inhibitors of human PLK1 polo-box domain binding | actives 2.8% (n = 360,000) | P53350 | Plk1 PBD binding of FITC phosphopeptide, fluorescence polarization | Potency, µM, for inactives: max response, negative = inhibition, actives largely listed as inhibitors | AID 720504; further: potency means the concentration at half of the fitted maximal effect; series mostly up to about 57 µM; on the % scale 0 is the no-effect control and ±100 the full control effect; nearly all actives have a fitted effect of over 65% in size
Target sequence (P53350 whole entry, looked up, the tested form may be a part): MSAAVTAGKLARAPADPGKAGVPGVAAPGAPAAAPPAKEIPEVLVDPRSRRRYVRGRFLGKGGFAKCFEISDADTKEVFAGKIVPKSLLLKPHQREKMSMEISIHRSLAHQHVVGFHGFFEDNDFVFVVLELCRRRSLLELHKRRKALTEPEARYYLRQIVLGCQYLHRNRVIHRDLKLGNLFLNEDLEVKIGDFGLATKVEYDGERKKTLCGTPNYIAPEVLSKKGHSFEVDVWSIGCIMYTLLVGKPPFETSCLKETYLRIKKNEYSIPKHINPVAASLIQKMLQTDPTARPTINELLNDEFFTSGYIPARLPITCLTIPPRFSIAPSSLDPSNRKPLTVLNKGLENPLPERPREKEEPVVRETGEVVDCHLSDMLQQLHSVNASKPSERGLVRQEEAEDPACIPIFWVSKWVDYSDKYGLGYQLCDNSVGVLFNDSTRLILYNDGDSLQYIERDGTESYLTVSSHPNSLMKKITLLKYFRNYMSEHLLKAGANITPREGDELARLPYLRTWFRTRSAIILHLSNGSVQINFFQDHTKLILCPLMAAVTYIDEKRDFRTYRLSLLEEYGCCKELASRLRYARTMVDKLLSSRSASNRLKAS
Rango release inh = inhibition of RanGTP-driven Rango-importin beta dissociation; O95149+P62826; Biochemical FRET Rango-importin beta, RanGTP-induced dissociation; Potency, µM (series often up to 46.1 µM), for inactives: at the highest dose activity change, negative = inhibition; actives 0.071% (n = 340,000); AID 540253; calls by dose curve; further: potency means the concentration at half of the fitted maximal effect; % of control where 0% means no effect; nearly all actives have a fitted effect of over 45% in size
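Rango/importin beta premix (0.1/0.25 uM final), PBS + 1 mM DTT + 0.02% Tween-20 + 0.1% BSA; cpd 5 min RT; FRET pre-read; + RanGTP-RCC1 (0.6 uM Ran, 2 mM GTP, 0.2 uM RCC1); 45 min RT; FRET post-read, ex 430, em 486/530 nm.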
PI5P4Ka inh = PI5P4K alpha (human) kinase inhibition; P48426; actives 1.2% (n = 330,000); AID 652105; PI5P4Kalpha enzyme, ADP-Glo luminescence, 60 min; hits give low values; max response, %; active means max response of -50% or lower; inconclusive means between -30% and -50%; inactive means -30% or higher; further: value at the top dose of about 77 µM; on the % scale 0 is the no-effect control and ±100 the full control effect
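Luminescence from ADP-Glo served as readout of PI5P4Kalpha activity in a qHTS format. Reaction: enzyme, substrate, compound, ATP at 5 microM final, 60 min at RT.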
VDR inh = inhibitors of human vitamin D receptor | VDR-SRC2-3 peptide fluorescence polarization, 2 h | actives 0.93% (n = 400,000) | P11473 | AID 504847 | Potency, µM, for the others: max response, negative = inhibition, most hits filed as inhibitors; further: potency means the concentration at half of the fitted maximal effect; on the % scale 0 is the no-effect control and ±100 the full control effect
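After 23 nl compound addition and a short centrifugation, plates sat for 2 hours at ambient temperature; polarization of fluorescence then indicated loss of VDR binding to peptide SRC2-3.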
Rango-impB inh = prevents formation of the Rango-importin beta complex; Potency, µM (top dose mostly 92.2 µM), for inactives: top-dose inhibition of complex formation; Rango CFP/YFP FRET sensor + importin beta, 45 min; actives 0.031% (n = 340,000); Q14974; AID 540263; calls by dose curve;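 further: potency means the concentration at half of the fitted maximal effect; 0% = DMSO wells and 100% = buffer wells lacking importin beta; nearly all actives have a fitted effect of over 15% in size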
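FRET biosensor Rango (snurportin 1 IBB between N-terminal EYFP and C-terminal Cerulean), 50 nM in PBS/1 mM DTT/0.02% Tween-20/0.1% BSA, preincubated 5 min RT with compound; 0.125 microM importin beta added, 45 min RT, CFP/YFP FRET ratio read.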
GCN5L2 inh = inhibitors of human GCN5L2 histone acetyltransferase. AID 504327. Potency, µM (series often up to 58.9 µM), without a hit: at the top dose activity change, negative = inhibition, actives largely listed as inhibitors. actives 0.21% (n = 390,000). Q92830. GCN5L2 HAT assay, ThioGlo1 CoA-SH fluorescence; further: potency means the concentration at half of the fitted maximal effect; on the % scale 0 is the no-effect control and ±100 the full control effect
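Compounds, pin-transferred from DMSO stocks, meet 20nM GCN5L2 for 15 min before the reaction begins with H3(1-25) peptide (75uM) and acetyl-CoA (70uM). Thiol-reactive ThioGlo1 reports CoA release over 20 min at room temperature.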
Starred values were filed as active, the others as inactive; u = inconclusive; x = no result given; ! = not confirmed by another sample; [ ] = dose if it differs, or a comment. Unless noted, the call rests on the fitted dose curve; in most records, active means well fitted curve in the direction sought with a large enough effect; inconclusive means small, poorly fitted or top-dose-only effect, or another doubt; inactive means no such curve, though single readings can be large; an effect the other way counts as inactive or inconclusive.

SMILES	PLK1 PBD block	Rango release inh	PI5P4Ka inh	VDR inh	Rango-impB inh	GCN5L2 inh
CC(=O)N1CCN(C(c2ccccc2)c2ccccc2)CC1	-6.7%	x	x	-6.9%	x	-11.9%
CCCC(=O)NCCc1c(I)[nH]c2ccc(OC)cc12	x	x	x	-21.2%	x	-0.3%
Cc1ccc(-n2nc(C(=O)Nc3cccc(C#N)c3)c3c4ccccc4n(C)c3c2=O)cc1	x	x	x	-21.7%	x	2.3%
Cc1ccc(Nc2ncnc3onc(C)c23)cc1Cl	x	x	x	8.8%	x	-11.4%
CN(C)c1ccc(N/C=C/C(=O)c2ccco2)cc1	0.9%	-18.3%	u	89.1µM*	5.8%	-12.0%
COC(=O)C1=C(C)N(CCCC(=O)O)C(=O)NC1c1ccc(Cl)cc1 (stereo not drawn)	-0.7%	7.0%	-76.9*	-23.5%	0.7%	x
CCn1cc(C(=O)N2CCN(c3ccc(F)cc3)CC2)c(=O)c2cc(S(=O)(=O)N3CCOCC3)ccc21	x	x	x	15.4%	x	-2.7%
Cc1ccccc1NC(=S)NC(=O)c1cc(-c2ccccc2)nc2ccccc12	29.9µM*	22.9%	-13.6	-6.8%	-4.7%	-4.4%
Nc1cccc(N2C(=O)c3cccc4c(N)ccc(c34)C2=O)c1	10.6µM*	u	-17.1	-0.6%	u	-7.7%
Cc1cc(N2CCN(c3ccccc3F)CC2)nc2cc(O)ccc12	5.4%	-9.0%	8.1	2.8%	u	12.6µM*
CN(C(=O)CN1C(=O)S/C(=C\c2ccc(F)cc2)C1=O)C1CCS(=O)(=O)C1 (stereo not drawn)	-15.0%	10.7%	3.7	-5.3%	1.9%	-2.5%
Cc1c(Cl)cccc1NC(=O)CSc1nc(=O)[nH]c2c1CCCC2	x	x	x	3.1%	x	-4.8%
O=C(O)c1ccc(NC2=C/C(=N/S(=O)(=O)c3ccccc3)c3ccccc3C2=O)cc1	10.6µM*	10.6%	u	u	-2.4%	-10.6%
Cc1cc(NC(=O)c2cc(-c3ccc(Br)cc3)on2)nn1Cc1ccc(Cl)cc1	x	x	x	-8.6%	x	1.1%
COC1=C(C(=O)c2ccccc2)C(=O)C2(CC=C(C)C)C[C@H](C(=O)OCC(F)(F)F)C(C)(C)[C@@]1(CC=C(C)C)C2=O (tested in a mixture with another compound)	x	x	x	-1.2%	x	x
Cc1ccc(S(=O)(=O)N2[C@@H](c3ccccc3)C(C(=O)O)=CC[C@H]2c2ccc(Cl)c(Cl)c2)cc1	u	18.1%	-5.6	u	-1.5%	u
CCc1cnc2c(c1SC(C(C)=O)C(=O)N(C)C)c(=O)n(C)c(=O)n2C (stereo not drawn)	x	x	x	14.3%	x	-7.0%
CCN(CC)CCC(=O)N1c2ccccc2Sc2ccc(Cl)cc21	3.2%	10.7%	1.3	50.1µM*!	-2.2%	1.3%
CCC1Oc2ccc(C)cc2N(CC(=O)NCCc2ccccc2)C1=O (stereo not drawn)	x	x	x	6.0%	x	-6.5%
CC(Oc1ccc(F)cc1)C(=O)Nc1cccc(-c2nn[nH]n2)c1 (stereo not drawn)	21.2µM*	-7.2%	-23.1	u	2.0%	-19.0%
Oc1ccc(C2CNCc3sccc32)cc1O (stereo not drawn)	-10.3%	-14.4%	-10.5	12.6µM*!	-3.1%	-4.4%
Cc1ccc2c(C)c(C(=O)Nc3ccc(S(N)(=O)=O)cc3)oc2c1C	-25.4%	5.6%	-8.9	22.8%	2.0%	24.9%
COc1ccc(-c2nn(-c3ccccc3)cc2/C=N/NC(=O)c2ccc3c(c2)OCO3)cc1	x	x	x	x	x	-12.2%
O=C(Nc1ccc2[nH]c(=S)sc2c1)c1ccccc1	u	-12.3%	-68.2*	u	-2.5%	0.5%
Cc1c(C(=O)N/N=C/c2ccc(-c3ccccc3[N+](=O)[O-])o2)sc(N)c1C#N	u	-10.4%	-52.7*	u	-1.3%	-4.6%
SMILES	PLK1 PBD block	Rango release inh	PI5P4Ka inh	VDR inh	Rango-impB inh	GCN5L2 inh
CC(=O)Nc1ccc2c3c(cccc13)C(=O)N(c1ccccc1)C2=O	1.5%	u	-0.3	4.2%	u	22.4µM*
C#CCNC(=O)C1=C[C@H](c2ccc(C#C)cc2)C[C@H](OCc2ccc(CO)cc2)O1	-25.2%	2.9%	-58.6*	-6.4%	-3.0%	x
CCNC(=O)CN(c1ccccc1OC)S(=O)(=O)c1cccs1	-3.5%	7.0%	0.5	4.9%	-0.9%	0.5%
Cc1ccc(C)c(N(C(=O)c2snc(C(N)=O)c2N)C(C(=O)NCC2CCCO2)c2cccs2)c1 (stereo not drawn)	29.9µM*	-11.3%	7.7	79.4µM*	0.2%	3.0%
S=C(c1ccc(-c2ccccc2Cl)o1)N1CCOCC1	5.32µM*	0.6%	x	-62.4%	-3.1%	-18.9%
O=C(CSc1n[nH]c(-c2ccco2)n1)Nc1ccc(F)cc1	-8.6%	24.3%	0.8	5.7%	u	0.7%
O=C(NCc1nc2ccccc2[nH]1)c1cccc(Cl)c1	x	x	x	-4.0%	x	-3.5%
COc1ccc(N2CCN(C(c3cccs3)C(C)NC(=O)C(=O)N3CCOCC3)CC2)cc1 (stereo not drawn)	-3.2%	-8.8%	-2.2	14.9%	-1.3%	-5.7%
Cc1ccc(S(=O)(=O)N2CCN(c3nc(-c4cncs4)nc4ccccc34)CC2)cc1	x	x	x	-5.6%	x	x
COc1cc(C(c2nnnn2C2CCCC2)N2CCc3ccccc3C2)ccc1O (stereo not drawn)	21.2µM*	31.8%	2.2	-0.5%	1.3%	2.1%
Cc1cccc(N2CCN(C(=O)C3CCN(S(=O)(=O)Cc4ccccc4)CC3)CC2)c1C	x	x	x	8.1%	x	-1.5%
Cc1ccc2c(C)c(C(=O)NCc3ccc(S(N)(=O)=O)cc3)oc2c1C	-13.0%	4.6%	5.1	3.3%	-0.1%	20µM*
COc1cccc(OC)c1C(=O)Nc1nnc(-c2cccs2)s1	16.8µM*	14.1%	-16.1	13.7%	0.4%	-4.2%
Cc1oc(-c2ccccc2)cc1C(=O)Nc1cccc(/C=C/C(=O)O)c1	21.2µM*	-10.8%	-19.3	-7.8%	2.1%	-5.0%
COC(=O)c1sc(NC(=O)c2ccc(Cn3cc(Cl)cn3)o2)c(C#N)c1C	2.99µM*	u	u	u	u	-20.7%
Nc1cccc2c(O)cc(S(=O)(=O)O)cc12	13.4µM*	u	-88.5*	12.6µM*	u	x
COc1ccc(CNC(=O)C(C)n2nc(C)c3c(C)n(-c4ccc(C)cc4)nc3c2=O)cc1 (stereo not drawn)	21.2µM*	-8.7%	-19.8	u	0.0%	-20.7%
O=[N+]([O-])c1cccnc1Oc1cc(Cl)c(Cl)cc1Cl	16.8µM*	x	12.8	x	x	x
COc1cc(-c2cc(NC=O)c3ncc(-c4ccc(C(C)=O)cc4)n3c2)ccc1O	-9.5%	x	-60.7*	x	x	x
CCOCC(=O)Nc1cc(S(=O)(=O)N2CCOCC2)ccc1N1CCCCC1	4.74µM*	25.3%	u	u	0.0%	-29.0%
CCCC(C)NC(=O)/C=C/c1cccc([N+](=O)[O-])c1 (stereo not drawn)	0.2%	4.6%	8.2	17.2%	-3.3%	3.6%
